Where “and” joins values, the source holds several entries; their conditions need not be identical. Identical values can stand only once. Results filed as inconclusive are left out. Calls of active or inactive are those of the source. Unless noted, calls come from the whole dose curve; as a rule, active = well fitted curve in the direction sought with a large enough effect in the repeat runs; inconclusive = weak or mixed curves; inactive = no such curve, though single readings can be large; an effect the other way counts as inactive or inconclusive.
Key:
[1] = qHTS assay for small molecule agonists of the p53 signaling pathway (AID 651631; calls by dose curve; note: nearly all actives have a fitted effect of over 15% in size)
Outline: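 Beta-lactamase reporter activity under p53 response elements was quantified in HCT-116 cells by FRET fluorescence, following 16 h incubation with test compounds at 37 °C and 2 h substrate development at room temperature.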

[2] = qHTS assay for small molecules that induce genotoxicity in human embryonic kidney cells expressing luciferase-tagged ATAD5 (AID 651632); note: nearly all actives have a fitted effect of over 15% in size; note: potency is the fitted concentration of half-maximal effect
Outline: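 A rise in luciferase signal from ATAD5-tagged HEK293T cells marks genetic stress. Cells were exposed to compounds for 16 hr at 37C, 5% CO2, then luciferase was quantified after a 30 min room-temperature incubation with Amplite.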

[3] = qHTS assay for small molecule agonists of the p53 signaling pathway - cell viability (AID 651633; calls by dose curve; note: nearly all actives have a fitted effect of over 30% in size; note: potency is the fitted concentration of half-maximal effect)
Outline: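 Viability counter-read: CellTiter-Glo luminescence (30 min, room temperature) in the same p53RE-bla plates. These plates had been exposed to compounds for 16 h at 37 C.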

[4] = qHTS assay for small molecules that induce genotoxicity in human embryonic kidney cells expressing luciferase-tagged ATAD5 - cell viability (AID 651634; calls by dose curve; note: nearly all actives have a fitted effect of over 25% in size; note: potency is the fitted concentration of half-maximal effect)
Outline: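 Cytotoxicity counter-readout: after 15.5 hr compound treatment at 37C, live-cell protease activity in ATAD5-luciferase HEK293T cells measured by CellTiter-Fluor fluorescence, 30 min development at 37C.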

[5] = qHTS assay for small molecule disruptors of the mitochondrial membrane potential (AID 720635); note: potency is the fitted concentration of half-maximal effect
Outline: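 Mitochondrial membrane potential tracked with Mito-MPS dye, red aggregates (ex 540/em 590 nm) against green monomers (ex 490/em 535 nm). Compound treatment 1 hr at 37C, dye 30 min in HepG2.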

[6] = qHTS assay to test for compound auto fluorescence at 590 nm (red) in HepG2 cells (AID 720674)
Outline: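 We screened compounds on adherent HepG2 cells, incubating them for an hour at 37 C in 5% CO2 before reading emission at 590 nm under 540 nm excitation; values reflect equivalence to Rose Bengal sodium fluorescence.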

[7] = qHTS assay to test for compound auto fluorescence at 535 nm (green) in HepG2 cells (AID 720675)
[8] = qHTS assay to test for compound auto fluorescence at 460 nm (blue) in HEK293 cells (AID 720678); note: potency is the fitted concentration of half-maximal effect
Outline: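 HEK293, 2,000 cells/well, 10% dialyzed FBS; attach 4-5 hr 37C; pin compound or DMSO; o/n 37C/5% CO2; fluorescence 405/460 nm; triamterene-equivalent units.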

[9] = qHTS assay to test for compound auto fluorescence at 590 nm (red) in HEK293 cells (AID 720679)
Outline: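 Intensity at 540nm excitation and 590nm emission is reported as Rose Bengal sodium-equivalent autofluorescence. Measurements followed overnight exposure (37C, 5% CO2) of HEK293 cells, 2,000 per well, to 23 nL compound.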

[10] = qHTS assay to test for compound auto fluorescence at 535 nm (green) in HEK293 cells (AID 720680)
[11] = qHTS assay to test for compound auto fluorescence at 460 nm (blue) in HEK293 cell free culture (AID 720681); note: potency is the fitted concentration of half-maximal effect
Outline: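 Blue fluorescence (Ex 405/Em 460 nm, triamterene-equivalent) was read immediately after pin transfer of compound or DMSO into medium (DMEM, 10% FBS) without cells.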

[12] = qHTS assay to test for compound auto fluorescence at 535 nm (green) in HEK293 cell free culture (AID 720682)
Outline: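 Each library compound, or DMSO control, is added by pintool to medium alone, comprising DMEM and 10% FBS. Emission at 535 nm following 485 nm excitation is quantified against fluorescein.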

[13] = qHTS assay to test for compound auto fluorescence at 590 nm (red) in HEK293 cell free culture (AID 720683)
Outline: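 Red-channel autofluorescence of compounds in culture medium (DMEM, 10% FBS), no cells, measured at 540/590 nm. Rose Bengal sodium is the reference fluorophore for equivalence.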

[14] = qHTS assay to test for compound auto fluorescence at 590 nm (red) in HepG2 cell free culture (AID 720684)
Outline: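 No cells present: MEM + 10% FBS only. Compound pinned in, red label read (540/590 nm). Activity = fluorescence equivalent to Rose Bengal sodium.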

[15] = qHTS assay to test for compound auto fluorescence at 460 nm (blue) in HepG2 cell free culture (AID 720685); note: potency is the fitted concentration of half-maximal effect
Outline: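 Cell-free plates of MEM plus 10% FBS received 23 nL compound or DMSO vehicle; blue-channel (405/460 nm) intensity scored against triamterene as reference fluorophore.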

[16] = qHTS assay to test for compound auto fluorescence at 460 nm (blue) in HepG2 cells (AID 720687); note: potency is the fitted concentration of half-maximal effect
Outline: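 Blue-channel autofluorescence (Ex/Em 405/460 nm, triamterene-equivalent) was measured after 1 hr compound exposure at 37 C, 5% CO2. Cells were HepG2, plated overnight at 37 C in MEM plus 10% FBS.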

[17] = qHTS assay for small molecule disruptors of the mitochondrial membrane potential - cell viability (AID 720634; calls by dose curve; note: nearly all actives have a fitted effect of over 20% in size; note: potency is the fitted concentration of half-maximal effect)
Outline: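 Cytotoxicity was quantified from ATP content by CellTiter-Glo luminescence in the same wells as the MMP dye read-out. HepG2 (2,000 cells/well) were plated overnight and exposed to compounds for 1 hr at 37 C.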

[18] = qHTS assay to test for compound auto fluorescence at 535 nm (green) in HepG2 cell free culture (AID 720686)
[19] = target: Glucocorticoid receptor (Homo sapiens) (UniProt P04150); test: qHTS assay to identify small molecule agonists of the glucocorticoid receptor (GR) signaling pathway (AID 720691; active = well fitted activation curve with a large enough effect in the signal ratio in the repeat runs, not every such curve was filed as active; the % refers to the signal ratio)
Glucocorticoid receptor (Homo sapiens), sequence (P04150 whole entry, looked up): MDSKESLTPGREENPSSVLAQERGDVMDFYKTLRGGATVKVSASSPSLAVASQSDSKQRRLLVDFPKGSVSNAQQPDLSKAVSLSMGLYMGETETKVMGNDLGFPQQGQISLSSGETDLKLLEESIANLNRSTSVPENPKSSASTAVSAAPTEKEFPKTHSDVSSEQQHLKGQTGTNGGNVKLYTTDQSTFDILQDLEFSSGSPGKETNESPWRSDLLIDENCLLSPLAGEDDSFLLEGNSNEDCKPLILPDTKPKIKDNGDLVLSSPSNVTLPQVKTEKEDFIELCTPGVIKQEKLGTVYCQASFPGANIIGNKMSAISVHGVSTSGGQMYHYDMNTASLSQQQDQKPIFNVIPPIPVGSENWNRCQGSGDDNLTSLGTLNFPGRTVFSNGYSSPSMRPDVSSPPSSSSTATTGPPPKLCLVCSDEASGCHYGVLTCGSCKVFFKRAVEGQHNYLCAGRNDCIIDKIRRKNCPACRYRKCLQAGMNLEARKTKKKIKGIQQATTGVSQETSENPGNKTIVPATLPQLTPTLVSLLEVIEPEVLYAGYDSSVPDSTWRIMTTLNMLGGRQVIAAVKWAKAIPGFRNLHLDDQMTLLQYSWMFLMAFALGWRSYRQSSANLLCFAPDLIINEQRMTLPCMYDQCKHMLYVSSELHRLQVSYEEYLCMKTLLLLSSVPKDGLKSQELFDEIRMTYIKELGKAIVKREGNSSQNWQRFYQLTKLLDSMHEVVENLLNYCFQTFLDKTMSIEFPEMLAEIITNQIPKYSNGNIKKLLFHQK
Outline: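 Agonist-mode qHTS in HeLa cells stably expressing a glucocorticoid-response-element beta-lactamase reporter. Fluorescence intensity read with FRET substrate (2 h, room temperature) after 18 h compound treatment at 37 C.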

Measured: Potency
Tags give direction and shape of the fitted curve or compound fluorescence and quenching.

CC(C)[C@H](C(=O)O[C@H](C#N)c1cccc(Oc2ccccc2)c1)c1ccc(Cl)cc1
inactive: [1] | [2] | [3] | [4] | [6] | [7] | [8] | [9] | [10] | [11] | [12] | [13] | [14] | [15] | [16]
active: [5] 30.6 µM

CCN(CC)C(=S)[S-].CCN(CC)C(=S)[S-].[Zn+2]
inactive: [17] | [6] | [7] | [8] | [9] | [10] | [11] | [13] | [14] | [15] | [18] | [16]
active: [2] 5.4 µM | [3] 4.29 µM | [4] 15.2 µM | [5] 3.41 µM

Oc1ccc2ccc3cccc4ccc1c2c34
active: [5] 2.73 µM | [8] 35.5 µM [fluorescent] | [11] 44.7 µM | [15] 39.8 µM [fluorescent] | [16] 35.5 µM [fluorescent]
inactive: [2] | [3] | [4] | [7] | [9] | [10] | [12] | [13] | [14] | [18] | [19]

CC1(C)[C@H](C(=O)O[C@H](C#N)c2cccc(Oc3ccccc3)c2)[C@@H]1/C=C(\Cl)C(F)(F)F
active: [5] 25.3 µM
inactive: [2] | [3] | [4] | [6] | [7] | [8] | [9] | [10] | [11] | [12] | [13] | [14] | [16] | [19]

c1ccc2c(c1)[nH]c1cnccc12
inactive: [2] | [3] | [4] | [17] | [5] | [7] | [8] | [9] | [10] | [11] | [12] | [13] | [14] | [15] | [18]

O=[N+]([O-])c1ccc(Oc2ccc(C(F)(F)F)cc2[N+](=O)[O-])cc1
inactive: [2] | [3] | [4] | [6] | [7] | [8] | [9] | [10] | [11] | [13] | [14] | [18] | [16] | [19]
active: [17] 19.3 µM | [5] 12.2 µM

ClC1=C(Cl)C2(Cl)C3C(Cl)C(Cl)CC3C1(Cl)C2(Cl)Cl (centres undefined)
inactive: [2] | [4] | [17] | [6] | [7] | [8] | [9] | [10] | [11] | [13] | [15] | [18] | [16]
active: [3] 54.3 µM and 61.1 µM | [5] 7.67 µM and 13.7 µM
